A350 autofl = A350 region autofluorescence; Compound autofluorescence, 340/450 nm, Alexa 350 dye-equivalents; hits give high values; max dye-equivalent concentration, M; 59,000 compounds, 11% hits; AID 590; in the data active = max dye-equivalent concentration above about 10 nM; inconclusive = mostly about 1.1 nM to 9.6 nM
AID923 = qHTS Assay for Allosteric/Competitive Inhibitors of Caspase-1: Spectroscopic Profiling in AFC Spectral Region. AID 923, 2007. compound fluorescence, AFC spectral region (405/520 nm). 75,000 compounds, 1.1% hits. Potency, µM (top dose mostly 57.5 µM), inactives show top-dose fluorescence increase, usual class: activators; also: potency is read from the fitted curve at half-maximal effect; 0% is about no effect
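Compound autofluorescence profiled at 405 nm ex/520 nm em during kinetic caspase 1 run (50 nM enzyme, 5 uM Ac-WEHD-AFC, HEPES pH 7.5, 10 mM DTT). Titration up to 57 uM; baseline from regression intercept, normalized to AFC standard curve.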
HADH2 inh = blocks human hydroxyacyl-CoA dehydrogenase type II; recombinant HADH2, NADH fluorescence, beta-hydroxybutyryl-CoA; Potency, µM (highest dose often 57.1 µM), without a hit: top-dose activity change, negative = inhibition, usual class: inhibitors; 73,000 compounds, 3.4% hits; AID 886; also: potency is read from the fitted curve at half-maximal effect; % is scaled to controls: 0 for no effect and ±100 for the full control effect; nearly all actives have a fitted effect of over 60% in size
Target sequence (Q99714 whole entry, looked up, one chain of several): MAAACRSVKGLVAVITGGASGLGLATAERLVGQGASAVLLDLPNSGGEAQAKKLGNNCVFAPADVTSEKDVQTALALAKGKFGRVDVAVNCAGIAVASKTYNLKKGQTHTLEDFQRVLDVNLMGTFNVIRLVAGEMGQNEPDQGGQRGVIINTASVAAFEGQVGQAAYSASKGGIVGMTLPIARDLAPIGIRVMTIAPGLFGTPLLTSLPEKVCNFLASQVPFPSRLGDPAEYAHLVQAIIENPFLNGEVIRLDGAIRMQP
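His-tagged recombinant enzyme from E. coli, 20 nM, preincubated 15 min RT with compound; reaction started with 1 mM NAD+ and 90 uM beta-hydroxybutyryl-CoA in 100 mM Tris-HCl pH 9.0. NADH fluorescence (ex 360/em 450) read over 4 min; last-minus-first difference.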
4-MU autofl = compound fluoresces in the 4-MU spectral region | max dye-equivalent concentration, M | 59,000 compounds, 11% hits | compound autofluorescence, 340/450 nm, 4-MU equivalents; hits give high values; in the data active = max dye-equivalent concentration above about 10 nM; inconclusive = mostly about 1.1 nM to 9.6 nM
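Compounds in 100 mM Tris, pH 8.0, sat 15 min at room temperature before fluorescence was read at 340 nm excitation/450 nm emission; a per-plate six-point 4-MU standard curve converted signals to dye-equivalent concentration at each compound concentration.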
HSD17B inhib = HSD17B dehydrogenase inhibition; Q99714; recombinant HSD17B10, NADH fluorescence kinetic; Potency, µM (top dose mostly 57.1 µM), for inactives: at the highest dose activity change, negative = inhibition, usual class: inhibitors; 75,000 compounds, 7.6% hits;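 also: the protocol describes HADH2 (HSD17B10) and not the HSD17B4 of the title; potency is read from the fitted curve at half-maximal effect; % is scaled to controls: 0 for no effect and ±100 for the full control effect; nearly all actives have a fitted effect of over 70% in size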
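His-tagged E. coli-expressed HADH2 at 20 nM in 100 mM Tris-HCl pH 9.0 with 0.01 % Tween-20, preincubated 15 min with compound at room temperature. Reaction with 1 mM NAD+ and 90 uM beta-hydroxybutyryl coenzyme A; NADH fluorescence (360/450 nm) read kinetically over 4 min, last minus first point.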
Active calls of the source: *; i = inactive; ? = inconclusive; . = not tested or not shown; ! = a repeat was not active; [ ] = dose if it differs, or a comment. Most compounds without a hit are left out; they make up all but 13% or so of the library. Unless noted, calls follow the shape of the dose curve; as a rule, active = well fitted curve in the direction sought with a large enough effect; inconclusive = small, poorly fitted or top-dose-only effect, or another doubt; inactive = no such curve, though single readings can be large; an effect the other way counts as inactive or inconclusive.

SMILES | A350 autofl | AID923 | HADH2 inh | 4-MU autofl | HSD17B inhib
CC(=O)c1c(C)nn(CC(O)Cn2c3c(c4cc(C)ccc42)CCCC3=O)c1C (stereo not drawn) | 9.5e-08M* | 7% | ? | 1.1e-07M* | 25µM*
Cc1cc(NC(=O)CSc2ccc3nnc(-c4ccc(Cl)cc4)n3n2)no1 | 3.7e-08M* | 0% | -2% | ? | ?
O=C(NCCc1c[nH]c2ccccc12)[C@@H]1C[C@H]1[C@@H](NP(=O)(c1ccccc1)c1ccccc1)c1ccccc1 | . | 1% | 5% | . | 18%
Nc1ncnc2c1nc(Sc1ccc(Cl)cc1)n2[C@@H]1O[C@H]2COP(=O)(O)O[C@@H]2[C@H]1O | i | -2% | 7% | i | 4%
O=C(O)CCc1ccc(-c2ccc(F)cc2)n1CC(=O)O | ? | 9% | -28% | ? | 32µM*
CC(=O)[C@@H]1CC[C@@H]2[C@@H]3CCC4=CC(=O)CC[C@@]4(C)[C@H]3CC[C@]21C | 2.7e-08M*! | -3%[25.7 µM] | -1%[25.6 µM] | 2.3e-08M*! | 7%[25.6 µM]
O=C(O)CCCC[C@H]1CCSS1 | i | -2% | ? | i | -14%
CCCCC1C(=O)N(c2ccccc2)N(c2ccc(O)cc2)C1=O (stereo not drawn) | . | -1% | . | . | -14%
Cn1cccc1C(=O)N1CCC2(CC1)CN(c1ccncc1)C2 | i | 4% | -6% | i | 6%
CC(=O)Nc1ccc(Cc2ccc3[nH]c(=O)cc(C)c3c2)cc1 | i | -1%[11.5 µM] | -3%[11.4 µM] | i | 2%[11.4 µM]
COc1ccc(C2C3=C(CC(C)(C)CC3=O)Oc3ncn4nc(-c5cccnc5)nc4c32)cc1 (stereo not drawn) | i | -2% | -2% | i | 8%
Cc1ccc2c(c1)c(C)c(C)n2CC(O)CN1CCCCC1C (stereo not drawn) | . | 0% | ? | . | ?
COc1cc([C@H](O)CO)ccc1O | i | -1% | -10% | i | 6%
CC(C)(O)c1cc(=O)sc2nc3ccccc3n12 | i | -1% | 3% | i | 11%
Cc1ccc(-c2ccc(=O)n(CC(=O)NCCN(C)C)n2)cc1 | i | -1% | 5% | i | -16%

Screening data deposited in PubChem BioAssay by National Center for Advancing Translational Sciences (NCATS).
